Reference: PubChem BioAssay (Tox21)
Results filed as inconclusive are left out. Calls of active or inactive are those of the source. Unless noted, the call rests on the fitted dose curve; in most records, active means well fitted curve in the direction sought with a large enough effect in the repeat runs; inconclusive means weak or mixed curves; inactive means no such curve, though single readings can be large; an effect the other way counts as inactive or inconclusive.

Columns and labels:
[1] = qHTS assay to identify aromatase inhibitors - cell viability counter screen (AID 743084);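 further: cells stimulated with testosterone during compound exposure; nearly all actives have a fitted effect of over 55% in size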
[2] = qHTS assay to identify small molecule that activate the aryl hydrocarbon receptor (AhR) signaling pathway - cell viability counter screen (AID 743086);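 further: HepG2 liver cells carrying the AhR DRE luciferase reporter; series mostly up to about 70 µM; nearly all actives have a fitted effect of over 45% in size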
In short: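 Cytotoxicity counter screen: CellTiter-Fluor signal (30 min, 37 C) in 4000 HepG2 cells/well carrying the DRE-luciferase reporter, following 24 h compound exposure at 37 C.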

[3] = target: Peroxisome proliferator-activated receptor gamma (Homo sapiens) (UniProt P37231); test: qHTS assay to identify small molecule agonists of the peroxisome proliferator-activated receptor gamma (PPARg) signaling pathway (AID 743094; active means well fitted activation curve with a large enough effect in the signal ratio in the repeat runs, not every such curve was filed as active; the % refers to the signal ratio)
In short: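 Reporter activation was scored by fluorescence of cleaved LiveBLAzer B/G substrate (1 h, room temperature) in PPARg-bla HEK293H cells previously treated 17 h at 37C with DMSO-dissolved compounds.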

[4] = target: Peroxisome proliferator-activated receptor gamma (Homo sapiens) (UniProt P37231); test: qHTS assay to identify small molecule antagonists of the peroxisome proliferator-activated receptor gamma (PPARg) signaling pathway (AID 743191; calls by dose curve; further: series mostly up to about 63 µM; nearly all actives have a fitted effect of over 30% in size)
In short: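 Beta-lactamase reporter under UAS control in HEK293H PPARg-bla cells; compound treatment 17 h at 37C. Read-out: fluorescence intensity after 1 h room-temperature incubation with LiveBLAzer B/G FRET substrate.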

[5] = qHTS assay for small molecule agonists of the antioxidant response element (ARE) signaling pathway (AID 743202; active means well fitted activation curve with a large enough effect in the signal ratio in the repeat runs, not every such curve was filed as active; the % refers to the signal ratio; further: potency means the concentration at half of the fitted maximal effect)
In short: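 Beta-lactamase reporter activity, read as fluorescence intensity, reflects ARE/Nrf2 pathway induction in HepG2 cells after 16 h compound exposure at 37 C; substrate loading was 2 h at room temperature.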

[6] = qHTS assay for small molecule agonists of the antioxidant response element (ARE) signaling pathway - cell viability counter screen (AID 743203; calls by dose curve; further: nearly all actives have a fitted effect of over 55% in size)
In short: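 Viability counter screen: stably transfected ARE-bla HepG2 line, 16 hrs compound exposure at 37C/5% CO2, ATP-based CellTiter-Glo luminescence measured in the reporter wells.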

[7] = qHTS assay for small molecule activators of the heat shock response signaling pathway - cell viability counter screen (AID 743209); further: nearly all actives have a fitted effect of over 50% in size
In short: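 Viability of HSE-bla HeLa cells is measured with CellTiter-Glo in the wells already used for the reporter read. Compound exposure lasts 5 h at 37 C, and luminescence is read after 30 min at room temperature.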

[8] = qHTS assay for small molecule activators of the heat shock response signaling pathway (AID 743210; active means well fitted activation curve with a large enough effect in the signal ratio in the repeat runs, with a control signal flat, not every such curve was filed as active; the % refers to the signal ratio;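 further: HeLa cells with beta-lactamase reporter driven by heat shock elements; series mostly up to about 63 µM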)
In short: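 Fluorescence from a cleaved B/G FRET substrate (2.5 h, room temp) reports HSE-driven beta-lactamase in HeLa cells treated 5 h at 37 C with DMSO-dissolved compounds.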

[9] = qHTS assay to identify small molecule agonists of the peroxisome proliferator-activated receptor delta (PPARd) signaling pathway - cell viability counter screen (AID 743211); further: nearly all actives have a fitted effect of over 55% in size
In short: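 Read-out: CellTiter-Glo luminescence, 30 min RT, measured in the same wells as the beta-lactamase reporter. Cells: GeneBLAzer PPAR delta UAS-bla HEK293H, 3000 cells/well, compound exposure 17 h at 37C.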

[10] = target: Peroxisome proliferator-activated receptor delta (Homo sapiens) (UniProt Q03181); test: qHTS assay to identify small molecule agonists of the peroxisome proliferator-activated receptor delta (PPARd) signaling pathway (AID 743212; calls by dose curve)
In short: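 Steps: seed PPARd-bla HEK293H cells; incubate 5 h, 37 C, 5% CO2; add compounds in DMSO; incubate, 37 C; add LiveBLAzer B/G FRET substrate; hold 2 h at room temperature; measure fluorescence.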

[11] = qHTS assay to identify small molecule antagonists of the peroxisome proliferator-activated receptor delta (PPARd) signaling pathway - cell viability counter screen (AID 743213); further: nearly all actives have a fitted effect of over 50% in size
In short: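 HEK293H PPARd UAS-bla cells, 5 h pre-incubation, compound + L165041 300 nM final, 17 h 37 C; B/G FRET substrate 2 h RT; then CellTiter-Glo 30 min RT, luminescence.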

[12] = target: Peroxisome proliferator-activated receptor delta (Homo sapiens) (UniProt Q03181); test: qHTS assay to identify small molecule antagonists of the peroxisome proliferator-activated receptor delta (PPARd) signaling pathway (AID 743215; active means well fitted inhibition curve with a large enough effect in the signal ratio in the repeat runs, not every such curve was filed as active; the % refers to the signal ratio;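 further: cells stimulated with agonist L165041 at 300 nM final during compound exposure; series mostly up to about 62 µM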)
In short: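 Plated HEK293H PPARd-bla cells rested 5 h at 37 C and 5% CO2. Compound, then agonist L165041 at 300 nM final, was added; 17 h at 37 C followed. Substrate loading, 2 h room temperature, fluorescence measured.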

[13] = qHTS assay to identify small molecule agonists of the farnesoid-X-receptor (FXR) signaling pathway - cell viability counter screen (AID 743218); further: nearly all actives have a fitted effect of over 45% in size
In short: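 Viability of FXR-bla HEK 293T cells is measured by ATP-based CellTiter-Glo luminescence following 16 h compound treatment at 37 C and a prior 2 h room-temperature beta-lactamase substrate step.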

[14] = qHTS assay to identify small molecule antagonists of the farnesoid-X-receptor (FXR) signaling pathway - cell viability counter screen (AID 743221; active means well fitted cell-killing curve with a large enough effect in the repeat runs, not every such curve was filed as active; further: nearly all actives have a fitted effect of over 50% in size)
In short: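 HEK 293T FXR-bla cells, 5 h pre-incubation; compound + CDCA 50 uM final, 16 h, 37 C; beta-lactamase FRET read first, then CellTiter-Glo luminescence, 30 min RT.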

[15] = target: Vitamin D3 receptor (Homo sapiens) (UniProt P11473); test: qHTS assay to identify small molecule agonists of the vitamin D receptor (VDR) signaling pathway (AID 743222; calls by dose curve)
In short: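 Fluorescence from cleaved LiveBLAzer B/G FRET substrate served as readout. VDR-bla cells had been treated 16 h at 37C with test compounds in DMSO, following a 4 h settling period, and substrate was loaded for 2 h at RT.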

[16] = target: Vitamin D3 receptor (Homo sapiens) (UniProt P11473); test: qHTS assay to identify small molecule antagonists of the vitamin D receptor (VDR) signaling pathway (AID 743223; active means well fitted inhibition curve with a large enough effect in the signal ratio in the repeat runs, not every such curve was filed as active; the % refers to the signal ratio)
In short: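 Beta-lactamase reporter read-out: FRET substrate fluorescence after 2 h at room temperature, following 16 h exposure of VDR-bla cells to test compound plus 3 nM (final) 1alpha,25-dihydroxyvitamin D3 agonist at 37C.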

[17] = target: Aryl hydrocarbon receptor (Homo sapiens) (UniProt P35869); test: qHTS assay to identify small molecule that activate the aryl hydrocarbon receptor (AhR) signaling pathway (AID 743085); further: nearly all actives have a fitted effect of over 15% in size; further: potency means the concentration at half of the fitted maximal effect;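 on activation: HG2L7.5c1 human HepG2 liver cells with stably integrated DRE-driven firefly reporter; series mostly up to about 70 µM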
In short: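 Luminescence read-out: ONE-Glo reagent, 30 min at room temperature, in HG2L7.5c1 HepG2 reporter cells treated 24 h at 37C. Viability was measured beforehand by CellTiter-Fluor fluorescence after 30 min at 37C.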

[18] = qHTS assay to identify small molecule antagonists of the peroxisome proliferator-activated receptor gamma (PPARg) signaling pathway - cell viability counter screen (AID 743194); further: nearly all actives have a fitted effect of over 55% in size
In short: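 Viability was measured as CellTiter-Glo luminescence in GeneBLAzer PPARg UAS-bla HEK293H cells. These cells had been exposed 17 h at 37 C to compounds together with rosiglitazone at 50 nM final, with the beta-lactamase readout taken in the same wells.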

[19] = target: Bile acid receptor (Homo sapiens) (UniProt Q96RI1); test: qHTS assay to identify small molecule antagonists of the farnesoid-X-receptor (FXR) signaling pathway (AID 743217; active means well fitted inhibition curve with a large enough effect in the signal ratio in the repeat runs, not every such curve was filed as active; the % refers to the signal ratio)
In short: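 Screen of the Tox21 10K library in quantitative HTS format using FXR-UAS-bla HEK 293T reporter cells. Agonist chenodeoxycholic acid, 50 uM final, added with compounds; 16 h incubation at 37 °C; beta-lactamase FRET fluorescence measured.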

[20] = target: Bile acid receptor (Homo sapiens) (UniProt Q96RI1); test: qHTS assay to identify small molecule agonists of the farnesoid-X-receptor (FXR) signaling pathway (AID 743220; active means well fitted activation curve with a large enough effect in the signal ratio in the repeat runs, not every such curve was filed as active; the % refers to the signal ratio)
In short: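 FXR-UAS-bla HEK 293T cells carrying a UAS-driven beta-lactamase reporter were plated for 5 h at 37C/5% CO2, then exposed to DMSO-dissolved Tox21 10K compounds for 16 h at 37C. A LiveBLAzer B/G FRET substrate was loaded for 2 h at room temperature before fluorescence reading.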

Measured: Potency

Chain of Vitamin D3 receptor (Homo sapiens) (P11473 whole entry, looked up): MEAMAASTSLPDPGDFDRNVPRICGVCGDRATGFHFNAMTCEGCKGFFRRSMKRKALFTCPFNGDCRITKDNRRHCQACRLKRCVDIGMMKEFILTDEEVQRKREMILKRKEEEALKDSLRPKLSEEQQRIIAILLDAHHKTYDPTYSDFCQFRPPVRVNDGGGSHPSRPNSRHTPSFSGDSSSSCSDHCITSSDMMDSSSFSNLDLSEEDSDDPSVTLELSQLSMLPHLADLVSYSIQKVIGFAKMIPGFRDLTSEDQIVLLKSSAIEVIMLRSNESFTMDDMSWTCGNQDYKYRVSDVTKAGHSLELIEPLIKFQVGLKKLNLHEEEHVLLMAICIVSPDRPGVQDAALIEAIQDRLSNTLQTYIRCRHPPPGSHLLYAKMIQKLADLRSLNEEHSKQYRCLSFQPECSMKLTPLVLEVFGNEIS
Chain of Aryl hydrocarbon receptor (Homo sapiens) (P35869 whole entry, looked up): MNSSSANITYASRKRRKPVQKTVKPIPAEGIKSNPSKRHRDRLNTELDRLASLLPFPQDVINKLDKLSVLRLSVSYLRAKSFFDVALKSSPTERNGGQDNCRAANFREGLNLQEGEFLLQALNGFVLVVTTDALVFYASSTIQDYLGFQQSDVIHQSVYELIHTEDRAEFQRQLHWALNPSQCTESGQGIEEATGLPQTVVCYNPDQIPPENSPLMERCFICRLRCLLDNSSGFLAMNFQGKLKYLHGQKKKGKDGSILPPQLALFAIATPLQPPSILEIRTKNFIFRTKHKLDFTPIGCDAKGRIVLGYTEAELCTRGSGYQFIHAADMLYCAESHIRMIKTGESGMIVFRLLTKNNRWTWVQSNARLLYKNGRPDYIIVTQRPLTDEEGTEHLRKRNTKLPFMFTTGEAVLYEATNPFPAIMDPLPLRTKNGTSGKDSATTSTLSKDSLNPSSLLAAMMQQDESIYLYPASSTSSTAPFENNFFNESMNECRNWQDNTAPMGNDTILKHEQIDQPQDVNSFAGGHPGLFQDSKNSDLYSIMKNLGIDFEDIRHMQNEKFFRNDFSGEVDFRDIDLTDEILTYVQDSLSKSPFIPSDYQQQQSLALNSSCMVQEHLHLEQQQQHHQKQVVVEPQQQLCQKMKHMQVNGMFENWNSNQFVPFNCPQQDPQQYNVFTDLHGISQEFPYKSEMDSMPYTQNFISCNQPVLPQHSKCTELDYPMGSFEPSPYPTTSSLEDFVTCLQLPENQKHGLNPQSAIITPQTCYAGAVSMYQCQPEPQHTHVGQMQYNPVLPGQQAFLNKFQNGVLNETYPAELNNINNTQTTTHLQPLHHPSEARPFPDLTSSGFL
Chain of Peroxisome proliferator-activated receptor delta (Homo sapiens) (Q03181 whole entry, looked up): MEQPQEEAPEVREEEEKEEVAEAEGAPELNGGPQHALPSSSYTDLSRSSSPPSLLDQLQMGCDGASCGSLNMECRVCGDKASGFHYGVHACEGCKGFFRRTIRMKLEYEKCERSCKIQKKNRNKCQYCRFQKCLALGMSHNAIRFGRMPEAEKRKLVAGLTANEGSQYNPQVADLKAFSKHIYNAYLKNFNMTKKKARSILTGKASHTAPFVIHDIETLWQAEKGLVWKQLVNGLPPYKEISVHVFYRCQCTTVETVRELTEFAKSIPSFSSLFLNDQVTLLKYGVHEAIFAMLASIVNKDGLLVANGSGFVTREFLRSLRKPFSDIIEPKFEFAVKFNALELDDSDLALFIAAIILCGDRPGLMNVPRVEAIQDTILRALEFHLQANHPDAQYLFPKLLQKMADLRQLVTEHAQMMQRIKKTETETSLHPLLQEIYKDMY
Chain of Peroxisome proliferator-activated receptor gamma (Homo sapiens) (P37231 whole entry, looked up): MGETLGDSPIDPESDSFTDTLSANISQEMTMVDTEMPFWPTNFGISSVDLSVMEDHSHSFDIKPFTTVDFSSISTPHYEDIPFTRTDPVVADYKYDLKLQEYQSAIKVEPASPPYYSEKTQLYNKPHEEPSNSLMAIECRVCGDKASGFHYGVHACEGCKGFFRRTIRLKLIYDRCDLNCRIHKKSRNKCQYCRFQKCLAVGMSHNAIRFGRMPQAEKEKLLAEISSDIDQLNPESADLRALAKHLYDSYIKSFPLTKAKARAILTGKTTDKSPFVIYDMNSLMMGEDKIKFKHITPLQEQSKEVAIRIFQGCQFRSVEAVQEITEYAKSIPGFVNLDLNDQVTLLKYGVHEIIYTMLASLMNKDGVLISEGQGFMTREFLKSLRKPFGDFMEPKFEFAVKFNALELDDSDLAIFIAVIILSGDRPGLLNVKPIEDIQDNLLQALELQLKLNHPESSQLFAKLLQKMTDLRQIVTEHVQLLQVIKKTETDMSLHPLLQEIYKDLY
Chain of Bile acid receptor (Homo sapiens) (Q96RI1 whole entry, looked up): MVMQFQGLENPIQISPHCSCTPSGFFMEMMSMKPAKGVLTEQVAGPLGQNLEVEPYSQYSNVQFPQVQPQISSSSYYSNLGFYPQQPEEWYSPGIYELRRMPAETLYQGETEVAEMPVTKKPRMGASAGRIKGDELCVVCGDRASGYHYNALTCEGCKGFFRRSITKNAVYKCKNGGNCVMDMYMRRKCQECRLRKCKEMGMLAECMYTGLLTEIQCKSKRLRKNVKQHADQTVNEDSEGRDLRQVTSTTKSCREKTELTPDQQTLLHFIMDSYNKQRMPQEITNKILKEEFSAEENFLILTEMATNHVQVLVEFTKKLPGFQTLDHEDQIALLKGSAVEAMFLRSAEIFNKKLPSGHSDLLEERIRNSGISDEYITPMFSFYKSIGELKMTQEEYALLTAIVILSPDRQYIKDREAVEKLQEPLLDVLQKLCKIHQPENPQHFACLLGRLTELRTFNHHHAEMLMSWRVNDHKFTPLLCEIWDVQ

CCCCCCCC(=O)N(C)C
not listed: [17] | [18] | [19] | [20]
inactive: all other assays above

C/C=C(\C)C=O
not listed: [2] | [3]
inactive: all other assays above

CCCCCCCCCCCCCCCC/C=C/C1CC(=O)OC1=O (centres undefined)
not listed: [2] | [3] | [4] | [16]
inactive: all other assays above

CN(C)CCc1c[nH]c2ccc(CS(=O)(=O)N3CCCC3)cc12
not listed: [2] | [4] | [7] | [19] | [20]
inactive: all other assays above

C=CCOC(=O)CCCCCCCC
not listed: [2] | [4] | [10] | [12] | [13]
inactive: all other assays above

CCN(CC)CC
not listed: [2] | [4] | [20]
inactive: all other assays above

O=C(O)Cc1c(Cl)ccc(Cl)c1Cl
not listed: [2] | [3] | [15] | [16] | [18]
inactive: all other assays above

CCCCCC(=O)CC
not listed: [2] | [4] | [12]
inactive: all other assays above

CC(C)(O)c1ccc(C(C)(C)O)cc1
inactive: [1] | [2] | [3] | [4] | [5] | [6] | [8] | [9] | [11] | [14] | [15]

CC(=O)OC1CCC(C(C)(C)C)CC1 (centres undefined)
not listed: [2] | [3] | [4] | [9] | [16] | [19] | [20]
inactive: all other assays above

C/C(=N\O)c1ccc(OCC(=O)N2CCCCC2)cc1
active: [17] 5.96 µM
not listed: [2] | [3] | [4] | [5] | [15] | [16]
inactive: all other assays above

CCCC(=O)OC
not listed: [10] | [12] | [17] | [19] | [20]
inactive: all other assays above

O=C1Nc2ccccc2C1=O
active: [5] 27.1 µM
not listed: [4] | [7] | [13] | [14] | [17] | [18] | [19] | [20]
inactive: all other assays above

C[C@]12C=CC(=O)C=C1[C@@H](F)C[C@@H]1[C@@H]2[C@@H](O)C[C@@]2(C)[C@H]1CC[C@]2(O)C(=O)CO
not listed: [2] | [11] | [17] | [18] | [19] | [20]
inactive: all other assays above

O=C(O)/C=C(\CC(=O)O)C(=O)O
not listed: [2] | [4]
inactive: all other assays above

O=S(=O)(O)c1cc(I)c(O)c2ncccc12
not listed: [5] | [15] | [16] | [17] | [18] | [19] | [20]
inactive: all other assays above
